Screening data (PubChem BioAssay)
Only some compounds are listed: those with a hit (about 8.1% of all), similar ones and a draw of the others.
MCF10A rerep – DNA re-replication induction in MCF 10a cells; hit rate 2.9% among 350,000; MCF 10A DNA re-replication, Hoechst nuclear intensity, 48 h; Potency, µM (highest dose often 46.1 µM), most hits filed as activators; AID 624296; also: nearly all actives have a fitted effect of over 50% in size
ELG1 DNA repair – blocks ELG1-dependent DNA repair in HEK293T cells; hit rate 2.3% among 330,000; AID 504467; Potency, µM (highest dose often 46.1 µM), hits mostly inhibitors; HEK293T ELG1-luciferase reporter, luminescence, 16 h; DNA damage induced by 5-fluorouridine; also: nearly all actives have a fitted effect of over 55% in size
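Luminescence from the luciferase reporter, measured 30 min after ONE-Glo reagent at room temperature, was the read-out. Beforehand, 2,000 cells per well were exposed for 16 hr at 37 °C to 5-fluorouridine together with compound or vehicle.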
SW480 rereplic – induces DNA re-replication in SW480 colon adenocarcinoma cells; SW480 DNA re-replication, Hoechst DNA content imaging, 48 h; Potency, µM (doses to about 46.1 µM), usual class: activators; hit rate 1.8% among 340,000; AID 624297; also: nearly all actives have a fitted effect of over 55% in size
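Image-based read-out: total Hoechst fluorescence of nuclei (405 nm excitation, 500-530 nm emission), with hits raising the fraction of high-intensity nuclei. SW480 colon cells incubated 48 hr with compounds at 37 C.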
KB-3-1 cytotox – KB-3-1 parental cell cytotoxicity; KB-3-1 viability, CellTiter-Glo ATP luminescence, 72 h; Potency, µM (series often up to 46.1 µM), most hits filed as cytotoxic; hit rate 1.4% among 400,000; AID 1347075; also: nearly all actives have a fitted effect of over 60% in size
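Cytotoxicity in the drug-sensitive parental line KB-3-1 was scored as loss of CellTiter-Glo luminescence following 72 h incubation with compound. Values come from curve fitting of normalized concentration-response data.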
KB-V1 cytotox – kills drug-selected multidrug resistant KB-V1 cells | KB-V1 MDR cells viability, CellTiter-Glo, 72 h | Potency, µM (series often up to 46.1 µM), usual class: cytotoxic | hit rate 3.4% among 400,000; also: nearly all actives have a fitted effect of over 60% in size
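Cytotoxicity via CellTiter-Glo luminescence after 72 h compound exposure at 37 degrees C. Cells: drug-selected KB-V1 line, DMEM phenol-red free plus 10% FBS. Compounds tested at multiple concentrations; normalized data fitted to concentration-effect curves.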
A number is an active result; n = inactive; u = inconclusive; x = no result given; [ ] = another dose, or the depositor's remark. Calls follow the shape of the dose curve; as a rule, active = well fitted curve in the direction sought with a large enough effect; inconclusive = small, poorly fitted or top-dose-only effect, or another doubt; inactive = no such curve, though single readings can be large; an effect the other way counts as inactive or inconclusive.

SMILES	MCF10A rerep	ELG1 DNA repair	SW480 rereplic	KB-3-1 cytotox	KB-V1 cytotox
S=C(NCCSCc1ccccc1Cl)Nc1ccccc1	13µM	n	n	n	u
C#CCOCCOCCOCCNc1nc(N2CCN(C(=O)CCCCCCCCCCNC(=O)[C@H](CCCCN)n3cc(C[C@@H](C)CC)nn3)CC2)nc(N2CCN(C(=O)CCCCCCCCCCNC(=O)[C@H](CCCCN)n3cc(C[C@@H](C)CC)nn3)CC2)n1	18µM	x	n[9.22 µM]	u	u
COc1cc(-c2ccc3ncnc(NCc4cccs4)c3c2)cc(OC)c1OC	x	x	x	n	n
CC(=O)Oc1ccc(N(C(C)=O)S(=O)(=O)c2cccs2)c2ccccc12	u	14.6µM	u	n	u
Clc1ccc2nccnc2c1	x	x	x	u	n
O=C(c1ccco1)N1N=C(c2ccco2)CC1c1ccc(Cl)cc1Cl (stereo not given)	23µM	n	u	u	n
COc1ccc(Cl)cc1NC(=O)CSC1=Nc2ccccc2C2=NC(CC(=O)NCc3ccc4c(c3)OCO4)C(=O)N12 (stereo not given)	x	x	x	n	n
COc1cccc(-c2nnc(NC(=O)c3ccc4ncsc4c3)o2)c1	6.51µM	n	n	u	u
CCOC(=O)c1c(Cl)c(C)nn1-c1nc(OC)cc(OC)n1	n	n	n	u	2.91µM
COc1cc(C2CC(=O)Nc3cc4c(cc32)OCO4)cc(OC)c1O (stereo not given)	x	x	x	u	n
O=C(CSc1oc(-c2cccs2)nc1S(=O)(=O)c1ccccc1)NC1CCCCC1	n	u	n	n	3.7µM
Nc1c(C(=O)NCc2ccco2)nnn1CC(=O)Nc1ccccc1	u	n	n	n	n
Cc1ccc(S(=O)(=O)N(C)C)cc1[N+](=O)[O-]	n	n	n	n	n
CCc1ccc(C(=O)Nc2nc3ccccc3[nH]2)cc1	n	u	u	u	n
O=C(COC(=O)c1ccc(S(=O)(=O)C(F)F)cc1)Nc1ccccc1C(=O)NC1CC1	n	n	n	n	u
O=C(Nc1ccc(Cl)c(S(=O)(=O)N2CCCCC2)c1)c1ccncc1	n	u	n	n	u
CC(C)(C)OC(=O)NCCCCCNC(=O)c1[nH]cnc1C(=O)Nc1ccccc1	n	u	n	n	u
COC(=O)CC(=O)CSc1nc2cc(C(=O)NC(C)C)ccc2c(=O)n1CCc1ccccc1	x	x	x	n	n
CC(C)(C)c1cc(C(=O)Nc2ccc(F)cc2)n(Cc2ccc(F)cc2)n1	21µM	u	n	u	u
CCN(CC(=O)NCc1cccs1)C(=O)c1ccc(N(C)S(=O)(=O)c2ccc(C)cc2)cc1	n	x	n	n	n
CCn1c(SCC(=O)Nc2oc(-c3ccccc3)c(-c3ccccc3)c2C#N)nnc1-c1ccncc1	23.1µM	n	n	n	n
CC(C)(C)c1ccc(/C=C2\Oc3cc(O)ccc3C2=O)cc1	21µM	u	21µM	16µM	n
Cc1ccc(-n2ncc3c(NCc4ccco4)ncnc32)cc1C	n	u	u	n	n
COc1ccc(-n2nc(C(=O)NCC(=O)NCc3ccco3)c3ccccc3c2=O)cc1Cl	u	u	n	n	5.8µM
CN(C)S(=O)(=O)c1ccc(Nc2nc(C3CC3)nc3c2nnn3Cc2ccccc2Cl)cc1	n	u	n	2.91µM	u
SMILES	MCF10A rerep	ELG1 DNA repair	SW480 rereplic	KB-3-1 cytotox	KB-V1 cytotox
Cc1ccc(N(Cc2cc3cc(C)ccc3[nH]c2=O)S(=O)(=O)c2ccccc2)cc1	u	u	18µM	u	u
COc1ccc(-c2cc(C(=O)Nc3ccc(O)cc3)c3ccccc3n2)cc1OC	n	u	n	n	n
Cc1ccccc1Nc1nc(Nc2ccccc2C)nc(SC2=NCCS2)n1	n	u	n	n	16µM
Cc1onc(-c2ccccc2)c1C(=O)Nc1nnc(CC(C)(C)C)s1	n	n	n	n	u
NS(=O)(=O)c1ccc(N2N=C(c3ccccc3)CC2c2ccc(F)cc2)cc1 (stereo not given)	21µM	u	21µM	n	u
CN(C)c1ncnc2c1ncn2[C@H]1CN(Cc2ccco2)C[C@@H](CO)O1	x	x	x	n	n
CC1(C)S[C@@H]2[C@H](NC(=O)[C@H](NC(=O)N3CCN(S(C)(=O)=O)C3=O)c3ccccc3)C(=O)N2[C@H]1C(=O)O	n	x	n	x	x
O=C(O)c1ccc2oc(=O)c(S(=O)(=O)c3ccc(F)cc3)cc2c1	n	n	n	n	n
COC(=O)c1cc(NC(=O)c2ccc([N+](=O)[O-])cc2)c(=O)oc1C	n	n	u	n	n
O=C(Nc1ccc(C(F)(F)F)cc1)C1CCCN1S(=O)(=O)c1cccc2cccnc12 (stereo not given)	n	21µM	n	23µM	4.6µM
N#CCOC(=O)c1c2c(nc3ccccc13)CCC2	n	u	n	n	n
CCOC(=O)C1(Cc2ccccc2C)CCCN(S(=O)(=O)CC)C1 (stereo not given)	n	n	n	n	n
COc1ccc(-c2ccc(NS(=O)(=O)c3ccccc3Cl)cc2)nn1	x	x	x	n	n
O=C(CCCN1C(=O)/C(=C/c2cccc(Br)c2)SC1=S)Nc1ccccn1	u	u	u	5.8µM	14.6µM
Cc1ccc(CNCC(O)(c2ccccc2)c2ccc(Cl)cc2)cc1 (stereo not given)	n	n	u	n	u
O=C(CCS(=O)(=O)c1ccc(F)cc1)Nc1nnc(-c2ccco2)o1	u	n	18µM	n	n
CCOC(=O)c1c(C)nc2c(C)cccn12	n	n	n	n	n
COc1ccc(/C=C/C(=O)N2CCCc3ccccc32)cc1	u	u	u	n	13µM
CC(=O)Nc1cccc(NC(=O)c2ccc(C(=O)Nc3cccc(NC(C)=O)c3)nc2)c1	n	u	n	n	n
CCCCCCCCCn1c2c(c(=N)c3c1CCC3)CCC2	u	u	n	1.03µM	n
C[C@H](CO)N1C[C@H](C)[C@@H](CN(C)S(=O)(=O)c2ccc(F)cc2)Oc2ccc(NC(=O)Nc3ccc4c(c3)OCO4)cc2C1=O	u	u	n	n	n
CC1C(c2ccc3c(c2)OCO3)c2cc3c(cc2OC1N1CCOCC1)OCO3 (stereo not given)	u	x	n	n	u
CCOC(=O)/C(Sc1nc(-c2ccccc2)cc(-c2ccccc2)c1C#N)=C(\C)O	3.66µM	n	11.6µM	n	n
Cc1cc(C)cc(NC2=C(c3ccccc3)C(=O)c3ccccc32)c1	x	x	x	n	u
CCCc1nc2ccc(Cl)cn2c1Cc1ccc(C)cc1	x	x	x	n	n
CCCNC(=O)c1ccccc1NC(=O)COc1ccc(OC)cc1	n	n	n	n	4.61µM
CN(C)c1ccc(NC(=S)c2ccccn2)cc1	n	u	u	15µM	u
CC(C)CCn1c(Oc2ccc(Cl)cc2)nc2c1c(=O)n(C)c(=O)n2C	n	21µM	n	u	u
O=C(/C=C/c1c[nH]c2ccccc12)c1cccc2ccccc12	21µM	n	16µM	u	u
COc1ccc(/C=N/NC(=O)c2cc3c(OC)ccc(OC)c3[nH]2)cc1O	u	u	u	2.91µM	9.2µM
